Measurements from PubChem BioAssay (NCI).
About 83,000 compounds went through this panel and 20% of them were active in at least one assay; those are over-represented in the sample as a whole.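 In brief: 96-well plates, 48 h treatment, single concentration, percent growth endpoint.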 Calls of active or inactive are those of the source. How the source made its calls: active means growth percent below 10; inactive means the rest.

Experiments:
Assay in all cases: NCI-60 one-dose screen, 48 h (100 = growth as untreated, 0 = no growth, -100 = all killed)
Conditions in all cases: 10 µM unless noted
[1] = system: T-47D breast
[2] = system: BT-549 breast
[3] = system: MDA-MB-435 melanoma
[4] = system: SW-620 colon
[5] = system: MCF7 breast
[6] = system: HCT-116 colon
[7] = system: HCC-2998 colon
[8] = system: KM12 colon

Measured: growth

CC1=C[C@H]2c3c(c(O)c(O)c4oc5ccccc5c(=O)c34)[C@H](c3cc(O)c(O)c4oc5ccccc5c(=O)c34)[C@H]2C(C)(C)C1
inactive: [4] 11.9% | [7] 11.6%
active: [1] 9.72% | [2] -15.3% | [3] -36% | [5] 9.6% | [6] -84.8% | [8] -1.27%

O=C1c2cc3c(cc2-c2c1c1ccc(F)cc1c(=O)n2C[C@H](O)[C@@H](O)[C@H](O)CO)OCO3
active: [1] -4.06% | [2] -21.3% | [3] -76.2% | [4] 7.68% | [5] 4.18% | [6] 9.8% | [7] -8.31% | [8] 7.39%

Cc1ccc(/C=C2\SC(=S)N(CC(=O)NCCCN3CCOCC3)C2=O)cc1
inactive: [1] 90.4% | [2] 102% | [3] 99.4% | [4] 103% | [5] 91.5% | [6] 100% | [7] 102% | [8] 105%

O=C(CN1C(=O)/C(=C/c2ccc(Cl)cc2)SC1=S)NCCCN1CCOCC1
inactive: [1] 84.3% | [2] 102% | [3] 102% | [4] 102% | [5] 92.8% | [6] 102% | [7] 102% | [8] 104%

O=C(COc1ccc(/C=C2\COc3ccccc3C2=O)cc1)Nc1nccs1
inactive: [1] 90% | [3] 105% | [4] 69.1% | [5] 15% | [6] 38.1% | [7] 168% | [8] 43.3%
active: [2] 2.68%

O=C(O)c1ccc(N=CC(=O)c2ccc(-c3ccccc3)cc2)cc1
inactive: [1] 100% | [2] 103% | [3] 103% | [4] 93.3% | [5] 97.6% | [6] 97.9% | [7] 96.7% | [8] 102%

COc1ccc(-n2nc(C)c3c(Nc4ccc(NC(=O)Nc5ccc(Cl)c(C(F)(F)F)c5)cc4)ncnc32)cc1
inactive: [2] 17.2% | [4] 14.3% | [7] 15.6%
active: [1] 1.89% | [3] -9.88% | [5] 1.4% | [6] 7.03% | [8] 6.08%

CCCCn1cnc2c(Sc3c([N+](=O)[O-])ncn3C)nc(N)nc21
inactive: [1] 74.1% | [2] 98.3% | [3] 102% | [4] 102% | [5] 91% | [6] 87.3% | [7] 113% | [8] 108%

O=C(/C=C/c1cccc(Cl)c1)c1ccc(O)c(CN2CCN(c3cc4c(cc3F)c(=O)c(C(=O)O)cn4C3CC3)CC2)c1
inactive: [1] 44.9% | [2] 34% | [3] 44.7% | [4] 21.4% | [5] 28.3% | [7] 61.3% | [8] 51.2%
active: [6] 6.6%

CSc1nc2c(c(=O)[nH]1)C1(C(=O)Nc3ccccc31)c1c(nc(SC)[nH]c1=O)N2
inactive: [1] 111% | [2] 107% | [3] 104% | [4] 99.1% | [5] 102% | [6] 106% | [7] 104% | [8] 103%

CCOC(=O)c1c(C)oc2ncnc(N3CCN(C(=S)Nc4ccccc4)CC3)c12
inactive: [1] 78.7% | [2] 92.4% | [3] 102% | [4] 90.5% | [5] 93.1% | [6] 97.3% | [7] 99.3% | [8] 96.4%

CCCCN1CCCn2c1nc1c2c(=O)n(CCC)c(=O)n1CCC
inactive: [1] 101% | [2] 98.1% | [3] 102% | [4] 96% | [5] 100% | [6] 98.3% | [7] 104% | [8] 100%

CSc1ccc(-c2ccccc(=O)c2O)cc1
inactive: [1] 27% | [2] 29.7% | [3] 23.5% | [4] 29.2% | [5] 15.8% | [6] 20% | [7] 44% | [8] 23.1%

Cc1ccc(OC(=O)c2ccc(Cl)cc2)cc1
inactive: [1] 103% | [2] 100% | [3] 99.1% | [4] 87.3% | [5] 102% | [6] 57.9% | [7] 95.3% | [8] 104%

O=c1cc(/C(=C2/C=CC=N2)c2ccc[nH]2)c2cc(Cl)ccc2o1
active: [3] 9.82%
inactive: [1] 32% | [2] 52.1% | [4] 34.8% | [5] 70.9% | [6] 44.2% | [7] 89.7% | [8] 38.9%

O=C1C=C(OCC=C(Cl)Cl)C(=O)c2ccccc21
active: [3] -55.7%
inactive: [1] 38.9% | [2] 78.6% | [4] 78.3% | [5] 26.6% | [6] 21.8% | [7] 112% | [8] 91%

CC(=O)c1nc2ccccc2n1CC(=O)c1cccc(Cl)c1
inactive: [2] 34.9% | [4] 23% | [7] 29.9%
active: [1] -11.3% | [3] -27.4% | [5] 1.85% | [6] 5.82% | [8] 8.72%

CCOC(=O)c1sc2nc(-c3cccc(OC)c3)nc(N3CCOCC3)c2c1C
inactive: [1] 92.8% | [2] 94.9% | [3] 96.9% | [4] 110% | [5] 90.4% | [6] 96.6% | [7] 99.6% | [8] 97.5%

NC(CSC(c1ccccc1)(c1ccccc1)c1ccc(Cl)cc1)C(=O)O (stereo not drawn)
inactive: [1] 23.7% | [2] 27.1% | [4] 19.2%
active: [3] -40.2% | [5] 8.48% | [6] 4.19% | [7] -36.3% | [8] 1.65%

CCNC(=O)Oc1ccc(/C(=C(\C)c2ccc(Cl)cc2)c2ccc(OCCN(CC)CC)cc2)cc1
inactive: [1] 25.5% | [2] 68.8% | [3] 25% | [5] 16.5% | [6] 38.6% | [7] 51% | [8] 37.5%
active: [4] 2.28%

O=C(O)c1ccc(NC(=O)c2ccc(-c3cccc([N+](=O)[O-])c3)o2)cc1
inactive: [1] 102% | [2] 107% | [3] 100% | [4] 96% | [5] 89.8% | [6] 105% | [7] 99.3% | [8] 99.5%

Cc1ccc2oc(=O)cc(C3c4ccc([nH]4)C(c4cc(=O)oc5ccc(C)cc45)c4ccc([nH]4)C(c4cc(=O)oc5ccc(C)cc45)c4ccc([nH]4)C(c4cc(=O)oc5ccc(C)cc45)c4ccc3[nH]4)c2c1 (stereo not drawn)
active: [1] -28.5% | [2] -49.8% | [3] -76.1% | [4] -7.64% | [5] -20.9% | [6] -78.9% | [7] -68.9% | [8] -73.9%

COc1cc2nc(N3CCCC3)nc(NCCc3ccccc3)c2cc1OC
active: [4] 0.907% | [6] 2.87%
inactive: [1] 80.8% | [2] 82.6% | [3] 91.5% | [5] 35.4% | [7] 70.6% | [8] 96.3%

COc1ccc(-c2nc3ccc(-c4nc5ccc(N6CCN(c7ccncc7)CC6)cc5[nH]4)cc3[nH]2)cc1OC
inactive: [2] 39.4% | [3] 31.4% | [4] 35.6% | [5] 12.3% | [6] 17.8% | [7] 34.9% | [8] 92.8%
active: [1] 6.91%

C=C1c2nc3ccccc3n2C=C(c2cccc(Cl)c2)N1Cc1ccc(OC)cc1
inactive: [4] 20.6% | [6] 12.8% | [7] 25.7% | [8] 13%
active: [1] -22.5% | [2] -1.26% | [3] -32.3% | [5] 4.64%

O=C1CC(=NCC(=O)n2c(-c3ccccc3)nc3ccccc32)NN1
inactive: [1] 89.4% | [2] 107% | [3] 105% | [4] 100% | [5] 72.7% | [6] 94.6% | [7] 109% | [8] 101%

Cn1cc(C(=O)c2nc(-c3c[nH]c4ccc(F)cc34)no2)c2cc(F)ccc21
inactive: [1] 92.1% | [2] 92.5% | [3] 64% | [4] 87.9% | [5] 58.1% | [6] 99.8% | [7] 97.4% | [8] 79.2%

O=C(CN1CCCCC1)Nc1ccc2oc(=O)ccc2c1
inactive: [1] 103% | [2] 107% | [3] 113% | [4] 97.9% | [5] 96% | [6] 101% | [7] 110% | [8] 104%

COc1ccc2cc(-c3nn(-c4ccc(C(=O)O)cc4)cc3CO)ccc2c1
inactive: [1] 98.5% | [2] 93.5% | [3] 98.6% | [4] 107% | [5] 91% | [6] 91% | [7] 100% | [8] 101%

CC1CCNC(C)C1 (stereo not drawn)
inactive: [1] 104% | [2] 105% | [3] 107% | [4] 100% | [5] 96.8% | [6] 108% | [7] 103% | [8] 106%

COc1cccc(/C=C2\Oc3cc(OCCN4CCCC4)ccc3C2=O)c1
inactive: [1] 91.4% | [2] 80.4% | [3] 99.5% | [4] 86.9% | [5] 77.4% | [6] 78% | [7] 82.6% | [8] 97.8%
